Screening data deposited in PubChem BioAssay by National Center for Advancing Translational Sciences (NCATS).
In the library only some 20% were active in any assay of this set; here they are far more common.
Pf growth 96h: P. falciparum growth inhibition at 96 hour, primary screen for plastid delayed-death inhibitors; AID 504834; actives 6.9% (n = 320,000); P. falciparum luciferase reporter growth, 96 h; Potency, µM (top dose mostly 28.7 µM), most hits filed as inhibitors
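Readout is luminescence from an integrated firefly luciferase in P. falciparum. Red cells, 2% hematocrit and 0.05% parasitemia final, were cultured with compound through two parasite generations (96 hours) at 37 C, 5% CO2.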
Pf growth 48h: P. falciparum growth inhibition at 48 hours (one generation). Potency, µM (doses to about 28.7 µM), most hits filed as inhibitors. actives 5.9% (n = 310,000). P. falciparum luciferase growth in erythrocytes, 48 h. AID 504832
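Firefly luciferase activity from engineered P. falciparum reports growth; inhibitors lower the luminescent signal. Cultures contained 2% hematocrit erythrocytes at 0.1% final parasitemia.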
Shiga toxin inh: blocks Shiga toxin action in Vero cells; AID 2315; Vero cells, Shiga toxin protein synthesis inhibition reporter; actives 9.2% (n = 290,000); inhibition, % at 38.7 µM; in the data active = inhibition mostly above about 28%, no sharp cut-off; inactive = mostly below about 43%
CHX counter: counter-screen for Shiga toxin inhibitors: cycloheximide protein synthesis inhibition. actives 12% (n = 300,000). max response, %. cell reporter, cycloheximide protein synthesis inhibition counterscreen; in the data active = max response mostly above about 13%, no sharp cut-off; inactive = mostly below about 14%; also: read at 38.3 µM for the half of the compounds with a filed dose
HCMV inh: blocks human cytomegalovirus replication; HFF cells, HCMV-luciferase reporter, 72 h; active compounds read low; activity change, negative = inhibition, % at 57.5 µM; actives 4.5% (n = 410,000); in the data active = activity change below about -60%; inconclusive = no clear call, values can overlap the other calls; inactive = above about -39%
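Inhibition of viral replication was scored as loss of reporter luminescence in HFFs infected with HCMV-luciferase (MOI 1 PFU/cell) for 72 h; compounds tested at 2 doses, normalized to buffer and Salinomycin controls.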
A number is an active result; 0 = inactive; ? = inconclusive; - = not tested or not shown; + = active, no number. Unless noted, calls follow the shape of the dose curve; as a rule, active = well fitted inhibition curve with a large enough effect; inconclusive = small, poorly fitted or top-dose-only effect, or another doubt; inactive = no such curve, though single readings can be large or run the other way.

SMILES	Pf growth 96h	Pf growth 48h	Shiga toxin inh	CHX counter	HCMV inh
C=CCN(C(=O)c1csnn1)C(C(=O)NC1CCCC1)c1cccs1 (stereo not given)	0	0	0	0	0
CCCCN(C)C(=O)c1ccc2c(c1)N(Cc1ccc(F)cc1)C(=O)c1ccccc1S2(=O)=O	-	-	-	-	0
CCN(CC)S(=O)(=O)c1cccc(NC(=S)NC(=O)/C=C/c2ccc(S(=O)(=O)N3CCOCC3)cc2)c1	4.7µM	?	0	0	0
Cc1ccc(Cn2c(N)nc3ccccc32)cc1	0	0	0	0	?
CCOC(=O)CNc1c(-c2ccc(OC)cc2)nc2ccc(Cl)cn12	?	0	36	20	0
O=C(NCCCNC(=O)c1cnccn1)c1cccc(Cl)c1	0	0	0	0	0
COc1ccc(-c2nc(C#N)c(NCC3CCCO3)o2)cc1 (stereo not given)	-	0	73	25	0
COc1cc2c(cc1OC)CC(=O)NC=C2	0	0	0	0	0
CC1OC(OC2C=C3CCC4C(CCC5(C)C(c6ccc(=O)oc6)CCC45O)C3(C)CC2)C(O)C(OC2OC(CO)C(O)C(O)C2O)C1O (stereo not given)	-	-	-	-	-97.4
Cc1ccccc1OCc1n(CC(=O)OC2CC(C)CCC2C(C)C)c2ccccc2[n+]1C (stereo not given)	?	?	0	0	-96
COC(=O)C1=C(c2cccc(C#N)c2)C[C@@H]2CC[C@H]1N2C(=O)NCC1CC1	0	0	-	-	0
O=C(CSc1ccc2nnc(CCNC(=O)c3ccccc3)n2n1)Nc1ccccc1	?	?	0	0	0
CCOC(=O)Oc1c(OC)cc(C(=O)O[C@@H]2C[C@@H]3CN4CCc5c([nH]c6cc(OC)ccc56)[C@H]4C[C@@H]3[C@H](C(=O)OC)[C@H]2OC)cc1OC	2.9µM	2.6µM	-	-	-68
COC(=O)c1cc(C(C)=O)c(C)[nH]c1=O	5.22µM	0	0	0	0
CCn1nnc2cc(C(=O)NCCc3ccccc3F)ccc21	0	0	58	0	0
O=c1[nH]c(=S)[nH]c(O)c1N=Nc1ccc2c(c1)OCO2	0	0	46.1	23.5	?
COc1ccc(NC(=O)C2Cc3c(-c4cccc(C(C)=O)c4)ccnc3O2)cn1 (stereo not given)	-	-	-	-	0
COc1cc2c(cc1OC)C(SC)=NC1(CCCC1)C2	0	10µM	0	0	0
CC(=O)Oc1cc2c3c(c1)/C(=C1/SC(=S)NC1=O)C(=O)N3C(C)(C)C=C2C	0	0	0	0	-66
CCCCCCCCCn1c2c(c(=N)c3c1CCC3)CCC2	0.13µM	0.29µM	0	0	-
CSc1cccc(NC(=S)N(CCCN2CCCC(C)C2)Cc2cccs2)c1 (stereo not given)	0	?	0	0	0
COc1ccc(-c2ccc(C(=O)Nc3cc(OC)c(OC)c(OC)c3)c3occc23)c(C)c1	-	-	-	-	0
CCN(CC(=O)Nc1c(F)cccc1F)C(=O)CNC(=O)c1sc2ccccc2c1Cl	0	0	-	-	0
Cc1ccc(N(CC(=O)N2CCc3ccccc3C2)S(C)(=O)=O)cc1	?	0	0	0	?
CCOC(=O)c1cc(-c2ccc(C)cc2)n(CCC(=O)Nc2ccc(C(C)C)cc2)c1C	-	-	-	-	0
SMILES	Pf growth 96h	Pf growth 48h	Shiga toxin inh	CHX counter	HCMV inh
COc1cccc(F)c1-c1nc2ccccc2n1C(C(=O)Nc1c(C)cccc1C)c1ccccc1 (stereo not given)	-	-	-	-	0
O=C(CSc1n[nH]c(-c2ccccc2Cl)n1)NCc1ccc(F)cc1	-	-	-	-	0
CC1CCCC(NC(=O)CCS(=O)(=O)c2ccc3c(c2)NC(=O)CS3)C1C (stereo not given)	13µM	0	0	0	0
Cc1ccc(-c2nn(-c3ccccc3)cc2/C=C/C(=O)Nc2nccs2)cc1	?	?	0	0	0
Cc1cc2cc(C(c3nnnn3CC3CCCO3)N3CCCc4ccccc43)c(=O)[nH]c2cc1C (stereo not given)	0	?	0	12	0
COc1ccc(S(=O)(=O)N2CCCCC2)cc1NC(=O)c1ccc([N+](=O)[O-])o1	6.6µM	?	44	23	0
Cn1c(=O)n(C)c2cc(N3CCOCC3)c(NS(=O)(=O)c3cccc(C#N)c3)cc21	-	-	-	-	0
OCCC1CN(C2CCSCC2)CCN1C1CCCC1 (stereo not given)	0	0	0	0	0
Cc1noc(C)c1S(=O)(=O)N(C)C[C@H]1OCc2cnnn2CCCC(=O)N([C@@H](C)CO)C[C@H]1C	-	-	-	-	0
CC(C)(C)SCCNC(=O)c1ccc(Cl)c([N+](=O)[O-])c1	0	0	98	27	0
Cc1cc(C)c2[nH]c(C(=O)Nc3ccc4c(c3)OCO4)cc2c1	0	0	0	15.6	0
Cc1ccc2c(CC(=O)NCc3ccco3)coc2c1C	0	0	33	23	0
CCN1CCN(c2ccc(N)cc2C)CC1	?	?	0	0	0
Cc1ccc(C(=O)NCC2CCCO2)cc1S(=O)(=O)N1CCCCC1 (stereo not given)	?	0	0	0	0
COc1cc(/C=N/Nc2ccc3ccccc3c2)ccc1OC(=O)c1ccco1	?	?	41	29	0
COc1cccc(-c2nnc3sc(-c4ccc(Cl)cc4)nn23)c1	0	0	0	0	-
COCCN1C(=O)c2cc(C(=O)Nc3ccc(OC)c(OC)c3)ccc2C1Nc1ccc(OC)c(OC)c1 (stereo not given)	0	?	0	0	0
COc1cc(NC(=O)Nc2ccc3c(c2)OCO3)cc(OC)c1OC	0	0	0	0	0
Cc1cc(-n2c(C)nc3ccccc3c2=O)ccc1NC(=O)c1cccc([N+](=O)[O-])c1C	-	-	-	-	0
S=C(Nc1ccc(Cl)cc1)N1CCN(Cc2ccccc2)CC1	0	0	0	0	0
CC(C)(C)c1ccc(NC(=S)NCCc2ccccn2)cc1	?	0	0	17	?
O=C(NCCc1ccccc1)c1cccc(Br)n1	-	-	+	77.6	-
O=Nc1c(O)n(Cc2ccc(Cl)c(Cl)c2)c2ccccc12	9.3µM	?	0	0	0
CC1CCC(C(C)C)C(OC(=O)Cn2c(-c3ccc(Br)cc3)[n+](C)c3ccccc32)C1 (stereo not given)	?	1.7µM	0	0	-99
Nc1ccc(Cl)c[n+]1Cc1cccc2cccnc12	?	10µM	0	0	0
SMILES	Pf growth 96h	Pf growth 48h	Shiga toxin inh	CHX counter	HCMV inh
Cc1ccc(Cl)cc1NC(=O)c1cc(S(=O)(=O)N2CCCCCC2)cn1C	-	-	-	-	0
COc1cccc(Oc2nccc(N(C)C)c2C#N)c1	0	0	39	15	0
CCOc1ccccc1NC(=O)CN1c2ccccc2S(=O)(=O)c2ccccc21	-	-	-	-	0
O=C(NC1CCCCCC1)C1CCN(S(=O)(=O)c2c(Cl)cccc2Cl)CC1	0	?	-	-	0
O=C(c1ccc(-c2ccccc2Cl)o1)N1CCN(c2ccccc2O)CC1	?	?	-	-	0
CN1NC(=O)c2ccccc2NC1=S	-	-	-	-	-61
COc1cc2onc(C3CCN(C(=O)C(C)(C)C)CC3)c2cc1OC	-	-	-	-	0
Cc1ccc(CSC2=NCCN2C(=O)C2CC2)cc1	?	0	0	0	0
CCc1ccc(NC(=O)c2n[nH]c(=O)c3ccccc23)cc1	0	0	79	36	0
O=C(CN(Cc1ccco1)Cc1ccco1)Nc1cc(S(=O)(=O)N2CCCCC2)ccc1Cl	?	13.1µM	-	-	-83.2
